A selection: hits, their analogues and other compounds. The true share with any hit is near 1.2%.
YjeE inh = qHTS Assay for Inhibitors of YjeE. tRNA threonylcarbamoyladenosine biosynthesis protein TsaE (Escherichia coli (strain …. AID 605, 2007. 71,000 compounds, 0.05% hits. Potency, µM. purified YjeE enzyme, qHTS inhibition assay
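Fluorescence polarization of a BODIPY Texas Red–ADP probe (2 uM) bound to purified YjeE (10 uM) was read after 15 min room-temperature incubation with compounds. Loss of polarization marks inhibitors; ADP serves as titrated control.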
Hsp90 Hop PPI = qHTS Assay for Disrupters of an Hsp90 Co-Chaperone Interaction. 71,000 compounds, 0.44% hits. Potency, µM (titrated, usually from 57 µM), without a hit: at the top dose activity change, negative = inhibition. AlphaScreen TPR2A-His6 binding biotin-Hsp90 C-terminal peptide. AID 595, 2007. Hsp90 C-terminal peptide / TPR2A (Hop) interaction, human; active means well fitted curve in either direction with a large enough effect; inconclusive means small, poorly fitted or top-dose-only effect, or another doubt; further: potency means the concentration at half of the fitted maximal effect; on the % scale 0 is the no-effect control and ±100 the full control effect
BRCT PPI red = qHTS Assay for Inhibitors of BRCT-Phosphoprotein Interaction (Red Fluorophore); BRCT-phosphopeptide binding, red fluorescence polarization; Potency, µM (top dose mostly 76.9 µM), for the others: at the highest dose activity change, negative = inhibition, hits mostly inhibitors; 75,000 compounds, 0.03% hits; AID 892, 2007; further: on the % scale 0 is the no-effect control and ±100 the full control effect
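Rhodamine-labelled pBACH1 10-mer (100 nM) bound to BRCT domain (100 nM) at pH 7.3; compounds incubated 12 min room temperature, polarization read. Free peptide defines full inhibition; unlabelled decapeptide titrated as control.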
GBA mod = Glucocerebrosidase | Lysosomal acid glucosylceramidase (Homo sapiens), P04062 | purified enzyme, resorufin glucoside fluorescence (screen aimed at inhibitors), 20 min | Potency, µM | 48,000 compounds, 1.1% hits | AID 360, 2006; in the data active means potency below about 15 µM; inconclusive means mostly about 16 µM to 33 µM;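 further: potency means the concentration at half of the fitted maximal effect; the screen sought inhibitors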
Target sequence (P04062 whole entry, looked up): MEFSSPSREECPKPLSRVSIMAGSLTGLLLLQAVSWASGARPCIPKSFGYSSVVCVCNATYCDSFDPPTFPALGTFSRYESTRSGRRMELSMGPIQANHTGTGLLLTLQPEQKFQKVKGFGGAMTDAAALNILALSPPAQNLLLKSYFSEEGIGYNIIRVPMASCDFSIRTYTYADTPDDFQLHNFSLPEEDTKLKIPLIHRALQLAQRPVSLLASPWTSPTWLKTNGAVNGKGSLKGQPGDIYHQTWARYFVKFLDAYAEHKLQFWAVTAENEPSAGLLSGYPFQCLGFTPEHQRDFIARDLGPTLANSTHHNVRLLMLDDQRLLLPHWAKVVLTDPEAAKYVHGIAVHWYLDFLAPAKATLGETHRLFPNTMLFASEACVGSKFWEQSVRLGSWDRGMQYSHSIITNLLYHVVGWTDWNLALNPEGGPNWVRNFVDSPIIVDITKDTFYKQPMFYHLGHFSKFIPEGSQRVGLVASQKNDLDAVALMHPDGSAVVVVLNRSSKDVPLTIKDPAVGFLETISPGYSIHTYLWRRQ
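Normal human glucocerebrosidase (0.2 nM final) was assayed with resorufin β-D-glucopyranoside (30 uM final) in 50mM citric acid/KH2PO4, 10mM sodium taurocholate, 0.01% tween-20, pH 5.9. Compounds were titrated; fluorescence (Ex 548, Em 600) read after 20 min at RT.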
BRCT PPI green = qHTS Assay for Inhibitors of BRCT-Phosphoprotein Interaction (Green Fluorophore) | Breast cancer type 1 susceptibility protein (Homo sapiens), P38398 | BRCA1 BRCT-phosphopeptide binding, green fluorescence polarization | Potency, µM (top dose mostly 76.9 µM), for the others: top-dose activity change, negative = inhibition, usual class: inhibitors | 75,000 compounds, 0.05% hits;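 further: potency means the concentration at half of the fitted maximal effect; plate controls were peptide without protein for full effect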
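Fluorescence polarization: His-tagged BRCT (~35 kDa BRCA1 C-terminus, 250 nM) bound to 100 nM fluorescein-labeled phosphorylated 10-aa BACH1 peptide, pH 7.3 phosphate buffer with DTT and Tween 20. Compounds incubated 12 min at room temperature; inhibition read as lowered polarization.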
Pol III holo inh = qHTS Assay for Inhibitors of DNA Polymerase III Holoenzyme System; reconstituted DNA polymerase III holoenzyme replication, biochemical; Potency, µM (top dose mostly 57.1 µM), for the others: top-dose activity change, negative = inhibition; 71,000 compounds, 0.25% hits; further: potency means the concentration at half of the fitted maximal effect; on the % scale 0 is the no-effect control and ±100 the full control effect
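Reconstituted *E. coli* holoenzyme (0.35 nM Pol III, 1 nM beta, 154 nM SSB, 2 nM primase) was preincubated with compound for 15 min at RT. Synthesis on 1.4 nM ssM13Gori ran 35 min, then was stopped with PicoGreen/EDTA and read as dsDNA fluorescence.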
Numbers without * were called inactive; i = inactive; u = inconclusive; x = no result given; [ ] = dose if it differs, or a comment. Unless noted, the call rests on the fitted dose curve; in most records, active means well fitted curve in the direction sought with a large enough effect; inconclusive means small, poorly fitted or top-dose-only effect, or another doubt; inactive means no such curve, though single readings can be large; an effect the other way counts as inactive or inconclusive.

SMILES	YjeE inh	Hsp90 Hop PPI	BRCT PPI red	GBA mod	BRCT PPI green	Pol III holo inh
CN(C)C(=O)c1ccc(-c2cncnc2Nc2ccc(F)cc2)cc1	i	10%	-1%	x	1%	-4%
FC(F)(F)c1ccccc1-c1nc(NC2CCNCC2)c2ccccc2n1	i	-3%	2%	x	-4%	-2%
CCCCn1c(=N)n(CC(O)COc2ccccc2)c2ccccc21 (stereo unspecified)	i	-4%	0%	u	1%	-5%
COc1ccc(-n2cnnc2SCc2ncc(-c3ccccc3)o2)cc1	i	-3%	-3%	>77	3%	5µM*
CCc1nnc(NC(=O)c2ccc(S(=O)(=O)NCC(C)C)cc2)s1	i	1%	0%	1.8*	-1%	-4%
O=C(CN(CCCN1CCOCC1)C(=O)Cn1nnc(-c2ccc(F)cc2)n1)NC1CCCCC1	i	-3%	-1%	4*	-2%	-6%
N#Cc1ccccc1-c1ccc2ncnc(NCc3cccs3)c2c1	i	-4%	1%	x	-4%	-13%
Cc1ccc2nc(-c3ccc(NC(=O)c4ccc(N)cc4)c(S(=O)(=O)O)c3)sc2c1	i	2%[11 µM]	0%[15.4 µM]	x	-1%[15.4 µM]	-10%[11.4 µM]
O=C(Nc1nc(-c2ccco2)c(-c2ccco2)s1)C1CC(=O)N(c2ccc3c(c2)OCCO3)C1 (stereo unspecified)	i	u	u	u	u	10µM*
CCCCCNC(=O)c1ccc2c(=O)n(CC3CCCO3)c(=O)[nH]c2c1 (stereo unspecified)	i	u	-2%	11*	-1%	2%
Cc1ccccc1CS(=O)(=O)c1nnc([C@H](CC(C)C)NC(=O)OC(C)(C)C)o1	i	-3%	-1%	x	-1%	-6%
CCc1nnc(NC(=O)c2ccc(S(=O)(=O)N3CCCCCC3)cc2)s1	i	-1%	-2%	1.4*	-1%	-7%
CC[C@@H]1CN2CCc3cc(OC)c(OC)cc3[C@H]2C[C@@H]1C[C@@H]1NCCc2cc(OC)c(OC)cc21	i	-14%	1%	x	-2%	0%
CC1=C(C(=O)Nc2ccccc2)C(c2ccco2)C(C#N)=C(SCc2ccccc2)N1 (stereo unspecified)	i	7%	-1%	x	-1%	2%
O=[N+]([O-])c1cccc(C(F)(F)F)c1	i	2%	0%	x	-4%	2%
COc1ccccc1NC(=O)CN1CCN(CC(=O)Nc2ccc(F)cc2)CC1	i	-5%	-3%	i	-2%	-8%
COc1ccc(NC(=O)Cn2nnc(-c3ccccc3NC(=O)c3ccco3)n2)cc1	i	2%	1%	7.2*	-2%	-4%
CC[N+](CC)(CC)CC[C@](O)(c1ccccc1)C1CCCCC1	i	2%[26 µM]	-1%[34.4 µM]	x	0%[34.4 µM]	-4%[25.6 µM]
C=CCn1cnc2c(c1=O)c1nc3ccccc3nc1n2/N=C/c1ccccn1	i	-8%	0%	8.4*	-2%	-17%
c1ccc(CN2CCC(N3CCN(Cc4ccc5c(c4)OCO5)CC3)CC2)cc1	i	-2%	-2%	x	-3%	-5%
CC(=O)c1ccc(C2C=CC(O)C(CO)O2)cc1 (stereo unspecified)	x	x	1%[15.4 µM]	x	-2%[15.4 µM]	x
CN(C)c1ccc(-c2cc(Nc3ccc(F)cc3)ncn2)cc1	i	-3%	-1%	x	-3%	1%
Cc1nn(Cc2ccc(C(=O)Nc3nccs3)cc2)c(C)c1Cl	i	-4%	1%	14*	-1%	-4%
CCC(=O)Nc1ccc(C(=O)Nc2cccnc2)cc1	i	-1%	-1%	6.6*	1%	1%
Cc1cc(C)c(S(=O)(=O)Nc2ccc(C(=O)O)c(O)c2)cc1C	x	x	-1%	x	0%	x
SMILES	YjeE inh	Hsp90 Hop PPI	BRCT PPI red	GBA mod	BRCT PPI green	Pol III holo inh
O=C(Nc1ccc(C(=O)Nc2ccc(C(=O)Nc3ccc(S(=O)(=O)O)c4cc(S(=O)(=O)O)cc(S(=O)(=O)O)c34)cc2)cc1)Nc1ccc(C(=O)Nc2ccc(C(=O)Nc3ccc(S(=O)(=O)O)c4cc(S(=O)(=O)O)cc(S(=O)(=O)O)c34)cc2)cc1	i	u	56%	x	-8%	32µM*
O=C1C=CC2=C3c4cc(O)c(O)cc4C[C@@]3(O)COC2=C1O	u	u	x	x	x	0.02µM*
Cc1ccc(-c2cc(C(=O)OCC(=O)Nc3cc(C)on3)c3ccccc3n2)c(C)c1	i	-1%	0%	i	-1%	10%
CC(=O)NC(c1ccco1)c1ccc2cccnc2c1O (stereo unspecified)	i	7.9µM*	0%	x	-1%	-2%
COC(=O)COc1ccc(S(=O)(=O)Nc2ccc3c(c2)OCCO3)cc1Cl	i	-3%	-2%	14*	2%	-2%
O=C(OC1Cc2c(O)cc(O)cc2OC1c1cc(O)c(O)c(O)c1-c1c(C2Oc3cc(O)cc(O)c3CC2O)cc(O)c(O)c1O)c1cc(O)c(O)c(O)c1 (stereo unspecified)	x	x	-3%	x	-5%	x
CC(=O)Nc1ccc(NC(=O)c2cc(C)nn2-c2ccccc2)cc1	i	-1%	0%	12*	0%	0%
C[C@@H]1OC(OC2CC[C@@]3(C)C(CC[C@@]4(C)C3CC=C3C5CC(C)(C)CC[C@]5(C(=O)OC5OCC(O)[C@@H](O)[C@@H]5OC5O[C@@H](C)[C@H](O[C@H]6OC(CO)C(O)C(O)C6O)C(O)C5O)C(O)C[C@@]34C)C2(C)C)C(O)C(O)[C@H]1OC1OCC(O)C(O)[C@H]1O (stereo partly specified)	x	x	1%	x	3%	x
O=C(O)/C=C\c1c2ccc(=O)c(O)c-2oc2c(O)c(O)ccc12	u	u	u	x	6.3µM*	0.1µM*
OCCN1CCN(C(c2cccs2)c2ccc3cccnc3c2O)CC1 (stereo unspecified)	i	32µM*	-1%	i	-2%	-6%
Oc1cc(O)c2c(c1)O[C@@H](c1ccc(O)c(O)c1)[C@H](O[C@@]1(c3cc(O)c(O)c(O)c3)Oc3cc(O)cc(O)c3[C@H](O)[C@@H]1O)C2	i	u	2%[15.4 µM]	x	-1%[15.4 µM]	1µM*
O=C(c1ccco1)N1CCN(C(=O)c2cc(-c3ccncc3)nc3ccc(Br)cc23)CC1	i	-6%	0%	>77	1%	-1%
COCc1nnc(NC(=O)c2ccc(NC(=O)C(C)C)cc2)s1	i	0%	0%	0.54*	-2%	-3%
CN(C)c1ccc(/C=N/n2ncc3ccccc32)cc1	i	25µM*	1%	u	2%	3%
CS(=O)(=O)Nc1cccc(-c2nc(Nc3ccncc3)c3ccccc3n2)c1	i	-11%	-2%	x	4%	-9%
CCc1nnc(NC(=O)CSc2nnc(-c3ccccc3O)n2-c2ccc(C)cc2)s1	i	-3%	0%	14*	-2%	-4%
Cc1cc(C)c2c(CN3CCN(C)CC3)cc(=O)oc2c1	i	u	1%	i	-1%	8%
CCc1nnc(NC(=O)Cn2nnc(-c3ccccc3F)n2)s1	i	3%	0%	4.5*	0%	0%
CC(=O)c1cc2c(cc1NC(=O)c1cc(C)nn1-c1ccccc1)OCO2	i	4%	1%	x	-1%	-5%
